ALR H2O2 inh: blocks human ALR sulfhydryl oxidase activity. purified ALR, DTT oxidation, H2O2 HRP-luminol luminescence. inhibition, % (concentration not given with the values). P55789. hit rate 3.8% among 290,000;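 active = mean replicate inhibition above about 79%, with every replicate also reaching it, limit read from the data; inconclusive = only one of the two criteria met; inactive = mean below limit and not every replicate reaching it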
PREPL inhibitor: inhibitors of human prolyl oligopeptidase-like enzyme PREPL; Q4J6C6; recombinant PREPL, fluorescence polarization activity-based probe; inhibition, % at 5.96 µM; hit rate 0.68% among 320,000; in the data active = inhibition above about 43%
CHT PAM: human CHT allosteric activation; AID 488977; CHT-expressing cells, membrane potential dye, choline EC20; hits give high values; LV-AA mutant CHT in HEK293 cells; Q9GZV3; hit rate 0.49% among 310,000; B-score at 10 µM;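 active = initial fluorescence not abnormally high and integrated response B-score, plate-corrected, over 3 SD above library mean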
Target sequence (Q9GZV3 whole entry, looked up): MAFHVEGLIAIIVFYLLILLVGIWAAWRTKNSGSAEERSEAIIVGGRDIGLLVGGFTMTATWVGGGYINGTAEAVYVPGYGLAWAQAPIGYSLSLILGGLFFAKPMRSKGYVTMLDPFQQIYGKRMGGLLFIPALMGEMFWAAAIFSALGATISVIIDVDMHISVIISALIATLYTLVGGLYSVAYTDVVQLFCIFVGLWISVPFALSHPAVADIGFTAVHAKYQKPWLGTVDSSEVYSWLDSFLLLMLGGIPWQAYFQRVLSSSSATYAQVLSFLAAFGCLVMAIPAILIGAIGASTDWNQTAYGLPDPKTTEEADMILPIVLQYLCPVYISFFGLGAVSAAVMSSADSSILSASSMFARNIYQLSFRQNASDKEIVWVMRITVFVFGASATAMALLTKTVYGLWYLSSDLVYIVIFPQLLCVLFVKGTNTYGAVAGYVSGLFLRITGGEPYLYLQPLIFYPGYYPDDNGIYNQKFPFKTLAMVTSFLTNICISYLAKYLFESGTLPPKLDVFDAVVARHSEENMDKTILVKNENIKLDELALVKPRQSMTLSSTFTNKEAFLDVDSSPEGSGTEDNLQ
CHT block: inhibits the human high affinity choline transporter; Q9GZV3; CHT-expressing cells, membrane potential dye, choline response; hits give low values; B-score at 10 µM; hit rate 0.86% among 310,000; AID 488975;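 active = B-score over 3 SD under the library average, and starting fluorescence ratio not unusually high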;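 note: choline stimulus applied at its EC90 after an EC20 pre-addition; B-score computed on integrated fluorescence ratio after choline addition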
AI-2 QS mod: modulators of Vibrio harveyi AI-2 quorum sensing system; Vibrio harveyi JMH597 AI-2 luminescence/OD600 ratio, 9 h; hits give low values; strain lacks LuxN and CqsS sensors; 0 = neutral-control median; activity change, % at 7.5 µM; hit rate 0.4% among 300,000; AID 2094; in the data active = activity change below about -75%, passing the limit was not always enough; inconclusive = no clear call, values can overlap the other calls;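 note: luminescence divided by OD600 gain over 9 h not by final OD600 alone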
Each line names hits and unclear results; the compound was inactive in the other large screens. The list is not random: actives were taken first. Their share in the collection is about 5%.

Cc1cccn2cc(-c3ccccc3)nc12	none (no result: ALR H2O2 inh)
Cc1cccc(OCC(=O)N2CCc3ccccc3C2)c1	none
CN1CCN(/N=C/c2nc(-c3cccc([N+](=O)[O-])c3)n3ccccc23)CC1	ALR H2O2 inh 99
CCOc1c(O)ccc(C2NC(=O)N(C)C(C)=C2C(=O)OC)c1[N+](=O)[O-] (stereo not given)	ALR H2O2 inh 89
CCN(CC)c1ccc(NC(=O)c2cccc(F)c2)c(C)c1	ALR H2O2 inh 99
N#Cc1ccsc1NC(=O)c1ccc(Cl)c([N+](=O)[O-])c1	CHT block -8.74 (no result: ALR H2O2 inh)
O=C(O)CCc1[nH]c2ccccc2c1Sc1ccccc1	ALR H2O2 inh 99
O=C(NC1CCCC1)C(c1ccccn1)N(Cc1ccccc1F)C(=O)c1csnn1 (stereo not given)	none
O=C1NC(=O)C(Nc2cccc3ccccc23)S1 (stereo not given)	none
CCCOP(=O)(OCCC)C1(Nc2ccc(C)cc2)CCCCC1	ALR H2O2 inh 93
NNC(=O)c1cc(O)c(O)c(O)c1	ALR H2O2 inh 99
Cc1oc(-c2ccccc2)nc1CS(=O)CC(=O)N1CCc2ccccc2C1 (stereo not given)	ALR H2O2 inh 99
Cc1ccc(OC(=O)COc2ccccc2C)cc1	none
CC(C)Cn1c(SCC(=O)NCc2ccc(Cl)cc2)nnc1-c1cccc(S(=O)(=O)N2CCOCC2)c1	none
Cc1ccc(NC(=O)C(C)OC(=O)c2ccc(Cl)nc2)cc1S(=O)(=O)N1CCOCC1 (stereo not given)	none (no result: ALR H2O2 inh)
O=C(C1CCCN(Cc2ccc([N+](=O)[O-])cc2)C1)N1CCCCC1 (stereo not given)	none
O=C(CCc1c[nH]c2ccccc12)NC1CC1	none
COCCn1c(=O)[nH]c2cc(C(=O)N3CCN(c4ccc(OC)cc4)CC3)ccc2c1=O	ALR H2O2 inh 96 (no result: AI-2 QS mod)
CC(C)CN(C(=O)c1ccc2c(c1)OCCO2)c1c(N)n(Cc2ccccc2)c(=O)[nH]c1=O	none
CCc1cc(=O)[nH]c(SCc2cccnc2)n1	ALR H2O2 inh 98
Cc1ccc2c(c1)N(C)/C(=C/c1cccc[n+]1C)S2	ALR H2O2 inh 97
CC(C)c1ccc(NC2CCCN(C(=O)CCc3cnn(C)c3)C2)cc1 (stereo not given)	ALR H2O2 inh 98 (no result: PREPL inhibitor)
COc1ccc(-c2nc(CS(=O)CC(=O)NCc3ccco3)c(C)o2)cc1 (stereo not given)	ALR H2O2 inh 99
O=C(NNC(=S)Nc1ccccc1)c1ccc2ncccc2c1	ALR H2O2 inh 78.3
CC(C)CN(C(=O)COC(=O)CCc1c[nH]c2ccccc12)c1c(N)n(Cc2ccccc2)c(=O)[nH]c1=O	none
CCN1CCCC1CNC(=O)C(=O)NC(C)c1ccccc1 (stereo not given)	none
CCC(C)c1c(O)nc(SCC(=O)N2CCCCCC2)[nH]c1=O (stereo not given)	ALR H2O2 inh 97
COc1ccc(C(=O)Nc2ccc3c(c2)nc(CCNC(C)=O)n3C)cc1	none
CC(C)(C)c1ccc(C2=CSC3=NCCN23)cc1	none (no result: ALR H2O2 inh)
CN(C)c1ccc(C(=O)Nc2nc3c(s2)CCCC3)cc1	ALR H2O2 inh 96
C=CCn1c(N)cc(=O)nc1SCC(=O)Nc1ccccc1	none (no result: ALR H2O2 inh)
O=C1CC(N2CCN(c3ccc(O)cc3)CC2)C(=O)N1Cc1cccs1 (stereo not given)	ALR H2O2 inh 99.2 (no result: AI-2 QS mod)
O=C(Nc1cccc2[nH]ncc12)NS(=O)(=O)c1ccccc1	ALR H2O2 inh 97
COc1cccc(OCC(=O)Nc2cc(NC(=O)COc3cccc(OC)c3)cc(C(=O)O)c2)c1	ALR H2O2 inh 99
Cc1cccn2cc(-c3cccc(S(=O)(=O)N4CC(C)OC(C)C4)c3)nc12 (stereo not given)	ALR H2O2 inh 97
COc1cc(/C=N/NC(=O)NC2CCCCC2)ccc1O	ALR H2O2 inh 99
COc1cc(-c2csc(C)n2)ccc1O	ALR H2O2 inh 96.1
N#Cc1ccccc1OCC(=O)Nc1nnc(C2CC2)s1	none (no result: CHT PAM, CHT block, AI-2 QS mod)
O=C(O)[C@H](Cc1ccccc1)NC(=O)N1CCN(c2ccc(F)cc2)CC1	ALR H2O2 inh 98
CN(Cc1cccnc1)C(=O)c1ccc2nc(Cc3ccccc3F)oc2c1	ALR H2O2 inh 97
C=CCN=C1NN=C(c2cc(C)n(CCOC)c2C)CS1	none
Cn1cc(SCC(=O)Nc2nccs2)c2ccccc21	ALR H2O2 inh 97.7
Cc1ccc(CSCC(=O)NCc2ccco2)cc1	none
COc1cc(C(=O)N/N=C(\C)c2ccc(NC(=O)Cc3ccccc3)cc2)ccc1O	ALR H2O2 inh 95.5 (no result: PREPL inhibitor)
COc1cc(/C=C(\C#N)c2nc3ccc(C)cc3[nH]2)c([N+](=O)[O-])cc1OC	none
O=C(COC(=O)c1cccc(S(=O)(=O)NCc2ccccc2)c1)NCC1CCCO1 (stereo not given)	none
Cc1oc(-c2ccccc2F)nc1CS(=O)CC(=O)NCc1cccs1 (stereo not given)	ALR H2O2 inh 100
COc1ccccc1NS(=O)(=O)c1cccc(C(=O)N2CC(C)OC(C)C2)c1 (stereo not given)	none
COC(=O)c1ccc(N2CCN(C)CC2)c(NC(=O)c2ccc(Br)o2)c1	CHT block -5.3
Cc1ccc(N2CCN(CCCN3C(=O)C4CCCN4C3=O)CC2)cc1 (stereo not given)	ALR H2O2 inh 98.3
COc1ccccc1N(CCN1C(=O)c2cccc3cccc(c23)C1=O)C(=O)c1ccncc1	none
O=C(c1ccc(CN2CCc3ccccc3C2)cc1)N1CCCCC1	none
O=C(Nc1cccnc1)c1ccc([N+](=O)[O-])o1	AI-2 QS mod -108
CCc1cc(=O)oc2c(CN3CCN(C)CC3)c(O)ccc12	none
CCc1cc(=O)oc2cc(C)cc(OCC(=O)NCCCN3CCOCC3)c12	none
CN(CCCN1c2ccccc2CCc2ccccc21)CC(=O)c1ccc(Cl)cc1	ALR H2O2 inh 98
Cc1ccc(NC2CCCN(C(=O)c3cccc4nccnc34)C2)cc1C (stereo not given)	ALR H2O2 inh 88
O=C(Cc1ccc([N+](=O)[O-])cc1)NCc1cccnc1	none
COc1cccc(-c2noc(-c3ccc(Br)o3)n2)c1	none
CN(C)CCCN1c2ccccc2CCc2ccc(Cl)cc21	none
C=CCN(c1ccccc1)S(=O)(=O)c1cccc(C(=O)NCC(c2cccs2)N2CCOCC2)c1 (stereo not given)	none
CN(C)c1ccc(C=Nc2cnn(C)c2C(N)=O)cc1	ALR H2O2 inh 98
CCOC(=O)Cn1c(=O)oc2cc(S(=O)(=O)Nc3ccc(N(CC)CC)cc3C)ccc21	ALR H2O2 inh 99
O=c1[nH]cc(F)c(=O)[nH]1	AI-2 QS mod -88
CCOc1ccccc1C(=O)NC1CC2CCCC(C1)N2Cc1nnnn1Cc1ccco1 (stereo not given)	none (no result: ALR H2O2 inh)
Cc1ccc(NC(=S)NNC(=S)NC2CCCCC2)cc1	none
O=C(O)c1cccc(C(=O)O)c1Br	none
